{
  "source": "PubChem BioAssay AID624483",
  "about": "(NMMLSC, 2012)",
  "note": "Hit rate of the full screen: of about 360,000 compounds, about 11,000 (3.1%) were called active. Inconclusive results (about 2%) are left out. Cut-off read from the data, not from the text of the source: active = fluorescence intensity above about 16000; inconclusive = no clear call, values can overlap the other calls; inactive = below that. The sample as a whole holds a higher share of actives than the screen did.",
  "data": [
    {"test": "counter-screen for toxin protease inhibitors: compound fluorescence, primary screen, artefact control for toxin protease inhibitor project, biochemical, multiplex microsphere, HTS (AID 624483)", "conditions": "compound autofluorescence counterscreen, microsphere flow cytometry; stronger effect = higher value", "values": [
      {"smiles": "CCCCCCCCN1C(=O)[C@H](CC(=O)NCc2cccc3ccccc23)C[C@@]2(C(=O)OC)CCCCC=C12", "fluorescence intensity": "4630 (inactive)"},
      {"smiles": "CCOC(=O)c1[nH]c(C)c(C(=O)OCC(=O)N2c3ccccc3CC2C)c1C", "note": "(centres undefined)", "fluorescence intensity": "19700 (active)"},
      {"smiles": "Nc1cc(N)nc(SCc2ccc(Cl)cc2)n1", "fluorescence intensity": "4250 (inactive)"},
      {"smiles": "Cn1c(NCc2cccnc2)nc2cc(-c3ccc(F)cc3)sc2c1=O", "fluorescence intensity": "2810 (inactive)"},
      {"smiles": "CCOC(=O)c1nnn(-c2nc(OC)nc(N(C)C)n2)c1-c1ccccc1", "fluorescence intensity": "4860 (inactive)"},
      {"smiles": "COc1c(F)c(F)c(C(=O)O)c(Nc2ccccc2C)c1F", "fluorescence intensity": "21400 (active)"},
      {"smiles": "CCOc1ccc(NC(=O)CN(C)C(=O)CCSc2ccc(F)cc2)cc1OCC", "fluorescence intensity": "3520 (inactive)"},
      {"smiles": "Cc1ccc(-c2noc(CSc3nnc(-c4ccncc4)n3-c3ccc(F)cc3)n2)cc1", "fluorescence intensity": "21100 (active)"},
      {"smiles": "COc1ccc(C)cc1NC(=O)CSc1ccc(Cl)cc1", "fluorescence intensity": "2540 (inactive)"},
      {"smiles": "CCCOc1cc(C)c(S(=O)(=O)n2nnc3ccccc32)cc1C", "fluorescence intensity": "16800 (active)"},
      {"smiles": "C=CCC[C@H](CCCCC)OC(=O)/C=C/[C@H](O)[C@@H](O)C[C@@H](O)CC=C", "fluorescence intensity": "4110 (inactive)"},
      {"smiles": "O=C1OCCOC2CCCc3oc(-c4ccccc4)c1c32", "note": "(centres undefined)", "fluorescence intensity": "5740 (inactive)"},
      {"smiles": "CCN1CCN(CCCCOc2ccccc2F)CC1", "fluorescence intensity": "9580 (inactive)"},
      {"smiles": "COc1ccc(-c2cc(NC(C)=O)c3ncc(-c4cc(OC)c(OC)c(OC)c4)n3c2)cn1", "fluorescence intensity": "2720 (inactive)"},
      {"smiles": "Cc1ccc(N2C(=O)C3C(c4ccccc4)(C2=O)C3(c2ccccc2)c2ccccc2)cc1", "note": "(centres undefined)", "fluorescence intensity": "22200 (active)"},
      {"smiles": "C=CCn1c(COc2ccccc2C)nnc1SCC(=O)O", "fluorescence intensity": "2820 (inactive)"},
      {"smiles": "O=C(CSc1nc2ccccc2o1)N1CCN(c2ccc(Cl)cc2)CC1", "fluorescence intensity": "6400 (inactive)"},
      {"smiles": "O=S(=O)(NCc1ccccn1)c1ccc(Br)s1", "fluorescence intensity": "18000 (active)"},
      {"smiles": "CC1(C(=O)Nc2cccc3c2CCCC3)CCN1C(=O)CCc1ccc(Cl)cc1Cl", "note": "(centres undefined)", "fluorescence intensity": "3570 (inactive)"},
      {"smiles": "O=C1NC[C@@H](CCCCN2CCN(CCc3ccc(O)cc3)C(=O)C2=O)N(CC2CCCCC2)C1=O", "fluorescence intensity": "6050 (inactive)"},
      {"smiles": "O=C(NCc1ccccc1)C1C(=O)N(Cc2ccccc2)C(=O)C1C1(O)CCCC1", "note": "(centres undefined)", "fluorescence intensity": "8420 (inactive)"},
      {"smiles": "COc1ccc(S(=O)(=O)Nc2cccnc2)c(Cl)c1Cl", "fluorescence intensity": "3840 (inactive)"},
      {"smiles": "Cc1oc(-c2ccccc2F)nc1CS(=O)(=O)CC(=O)NCCCN(C)C1CCCCC1", "fluorescence intensity": "17000 (active)"},
      {"smiles": "COc1cc(NC(=O)c2ccc(CNc3c(N4CCCC4)c(=O)c3=O)cc2)cc(OC)c1OC", "fluorescence intensity": "4980 (inactive)"},
      {"smiles": "CCCCn1nnnc1C(c1cccc(OC)c1OC)N1CCN(C/C=C/c2ccccc2)CC1", "note": "(centres undefined)", "fluorescence intensity": "5960 (inactive)"},
      {"smiles": "Cc1cccc(-c2cnc(C(O)c3cc(C)cc(C)c3)[nH]2)c1", "note": "(centres undefined)", "fluorescence intensity": "3860 (inactive)"},
      {"smiles": "CCCC/S(C)=N/S(=O)(=O)c1ccc(C)cc1", "note": "(centres undefined)", "fluorescence intensity": "1940 (inactive)"},
      {"smiles": "O=C(NCc1ccc(F)cc1)c1cc(C2CCCCN2C(=O)c2ccccn2)on1", "note": "(centres undefined)", "fluorescence intensity": "4420 (inactive)"},
      {"smiles": "CC1(C)C2CCC1(CS(=O)(=O)NCCc1c[nH]c3ccccc13)C(=O)C2", "note": "(centres undefined)", "fluorescence intensity": "3440 (inactive)"}
    ]}
  ]
}
